The source made the active and inactive calls.
Key:
[1] = E. coli DRC41 culture turbidity changes, primary screen, E. coli filamentation inducer project, strain DRC41, OD650, 48 h (AID 1152);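 note: E. coli MC1000 strain DRC41 lacking acrAB efflux pump and sulA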; details: E. coli DRC41 (acrAB sulA), higher = more signal, called active from +8 up or from −8 down
[2] = small-molecule binders of probe aLefty1, primary screen, biochemical, small-molecule microarray, 635/667 nm fluorescence (AID 1153); details: higher = more signal;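 note: score merges spot fluorescence with signal-to-noise ratio from the scanned slide images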
[3] = PSAC antagonists in infected red cells, primary screen, cell-based, P. falciparum Indochina, OD700, 1 h (AID 1154); details: P. falciparum Indochina infected RBC osmotic lysis, higher = more signal, called active from +8 up or from −8 down
[4] = PSAC antagonists in infected red cells, primary screen, cell-based, P. falciparum Indochina, OD700, 2 h (AID 1155);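 note: lysis reports solute entry through the parasite surface anion channel PSAC; channel blockers reduce lysis of infected cells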; details: P. falciparum Indochina infected erythrocytes, osmotic lysis OD700; higher = more signal, called active from +8 up or from −8 down
[5] = osmotic lysis modulators in infected erythrocytes, primary screen, PSAC antagonist project, cell-based, P. falciparum Indochina, OD700, 3 h (AID 1156); details: higher = more signal, called active from +8 up or from −8 down
[6] = PSAC antagonists in infected red cells, primary screen, cell-based, P. falciparum Indochina, OD700, 18 h (AID 1157); details: P. falciparum Indochina infected erythrocytes, osmotic lysis OD700, 18 h; higher = more signal, called active from +8 up or from −8 down
[7] = modulators of S6 phosphorylation in cells, primary screen, cell-based, A549, cytoblot, luminescence, serum-stimulated (AID 1158); details: A549 phospho-S6 cytoblot, 5 h, higher = more signal;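 note: serum-stimulated A549 lung adenocarcinoma cells; signal is phosphorylated S6 detected by cytoblot immunostaining with HRP secondary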
[8] = target: NADPH oxidase 2 (Homo sapiens) (UniProt P04839); experiment: NOX2-dependent H2O2 signal modulators, primary screen, NOX inhibitor project, cell-based, HEK293-NOX2, PMA-stimulated, Amplex Red fluorescence (AID 1159); details: 45 min, higher = more signal, called active from +8 up or from −8 down; note: test concentration not given here
[9] = target: NADPH oxidase 4 (Homo sapiens) (UniProt Q9NPH5); experiment: NOX4-dependent H2O2 signal modulators, primary screen, NOX inhibitor project, cell-based, HEK293-NOX4, tetracycline-induced, Amplex Red fluorescence (AID 1160); details: 45 min, higher = more signal, called active from +8 up or from −8 down
[10] = target: NADPH oxidase 5 (Homo sapiens) (UniProt Q96PH1); experiment: NOX5-dependent H2O2 signal modulators, primary screen, NOX inhibitor project, cell-based, HEK293-NOX5, Amplex Red fluorescence (AID 1161); details: HEK293-NOX5, ionomycin, 45 min, higher = more signal
[11] = A549 cell viability effects, profiling panel, calcein-AM fluorescence, 48 h, basal (AID 1162); details: higher = more signal; note: test concentration not given here
[12] = adipocyte viability effects, profiling panel, cell-based, 3T3-L1 adipocytes, calcein-AM fluorescence, 48 h, basal (AID 1163); details: 3T3-L1 adipocytes viability, higher = more signal; note: test concentration not given here
[13] = HepG2 cell viability effects, profiling panel, calcein-AM fluorescence, 48 h, basal (AID 1164); details: higher = more signal; note: test concentration not given here
[14] = MM1S cell viability effects, profiling panel, calcein-AM fluorescence, 48 h, basal (AID 1165); details: higher = more signal;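 note: viability of MM1S multiple myeloma cells under basal unstimulated conditions; test concentration not given here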
[15] = basal RPMI8226 viability, no added stimulus, profiling panel, cell-based, calcein-AM fluorescence, 48 h, PK04 Diversity Set (AID 1166); details: RPMI8226 myeloma viability, higher = more signal;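 note: cells grown under basal conditions without added stimulus; test concentration not given here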
[16] = basal HepG2 mitochondrial membrane potential changes, profiling panel, cell-based, JC-1 fluorescence, 24 h, 100 nL compound (AID 1167); details: higher = more signal; note: test concentration not given here
[17] = basal 3T3-L1 adipocyte mitochondrial potential changes, profiling panel, cell-based, JC-1 fluorescence, 3T3-L1 adipocytes, 24 h, 100 nL compound (AID 1168); details: JC-1 mitochondrial fluorescence, higher = more signal, called active from +8 up or from −8 down; note: test concentration not given here
[18] = basal RPMI8226 mitochondrial membrane potential changes, profiling panel, cell-based, JC-1 fluorescence, 24 h, 100 nL compound (AID 1169); details: RPMI8226 myeloma, JC-1 mitochondrial potential fluorescence, higher = more signal; note: test concentration not given here
[19] = basal MM1S mitochondrial membrane potential changes, profiling panel, cell-based, JC-1 fluorescence, 24 h, 100 nL compound (AID 1170); details: higher = more signal; note: test concentration not given here
[20] = A549 lung cancer cell viability effects, profiling panel, resazurin fluorescence, 24 h, PK04 Diversity Set (AID 1171); details: higher = more signal, called active from +8 up or from −8 down; note: test concentration not given here

Chain of NADPH oxidase 5 (Homo sapiens) (Q96PH1 whole entry, looked up): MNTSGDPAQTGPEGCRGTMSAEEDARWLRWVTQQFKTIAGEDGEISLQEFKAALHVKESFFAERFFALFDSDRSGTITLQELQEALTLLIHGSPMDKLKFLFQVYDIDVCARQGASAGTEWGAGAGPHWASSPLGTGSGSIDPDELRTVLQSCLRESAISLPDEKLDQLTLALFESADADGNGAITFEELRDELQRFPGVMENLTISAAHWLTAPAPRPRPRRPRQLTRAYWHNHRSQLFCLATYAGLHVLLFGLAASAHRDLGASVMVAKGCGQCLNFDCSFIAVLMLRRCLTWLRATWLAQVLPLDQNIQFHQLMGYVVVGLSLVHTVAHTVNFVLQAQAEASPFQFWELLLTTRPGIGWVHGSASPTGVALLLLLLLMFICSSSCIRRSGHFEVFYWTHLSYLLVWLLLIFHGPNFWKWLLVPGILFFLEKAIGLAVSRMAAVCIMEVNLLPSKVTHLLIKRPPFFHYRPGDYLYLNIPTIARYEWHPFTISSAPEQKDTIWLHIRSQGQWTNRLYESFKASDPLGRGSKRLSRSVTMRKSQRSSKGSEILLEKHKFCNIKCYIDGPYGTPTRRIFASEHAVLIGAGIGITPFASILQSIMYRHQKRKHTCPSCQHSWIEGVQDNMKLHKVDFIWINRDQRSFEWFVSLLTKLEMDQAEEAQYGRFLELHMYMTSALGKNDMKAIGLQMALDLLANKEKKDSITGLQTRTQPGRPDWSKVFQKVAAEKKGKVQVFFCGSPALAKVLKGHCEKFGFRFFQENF
Chain of NADPH oxidase 2 (Homo sapiens) (P04839 whole entry, looked up): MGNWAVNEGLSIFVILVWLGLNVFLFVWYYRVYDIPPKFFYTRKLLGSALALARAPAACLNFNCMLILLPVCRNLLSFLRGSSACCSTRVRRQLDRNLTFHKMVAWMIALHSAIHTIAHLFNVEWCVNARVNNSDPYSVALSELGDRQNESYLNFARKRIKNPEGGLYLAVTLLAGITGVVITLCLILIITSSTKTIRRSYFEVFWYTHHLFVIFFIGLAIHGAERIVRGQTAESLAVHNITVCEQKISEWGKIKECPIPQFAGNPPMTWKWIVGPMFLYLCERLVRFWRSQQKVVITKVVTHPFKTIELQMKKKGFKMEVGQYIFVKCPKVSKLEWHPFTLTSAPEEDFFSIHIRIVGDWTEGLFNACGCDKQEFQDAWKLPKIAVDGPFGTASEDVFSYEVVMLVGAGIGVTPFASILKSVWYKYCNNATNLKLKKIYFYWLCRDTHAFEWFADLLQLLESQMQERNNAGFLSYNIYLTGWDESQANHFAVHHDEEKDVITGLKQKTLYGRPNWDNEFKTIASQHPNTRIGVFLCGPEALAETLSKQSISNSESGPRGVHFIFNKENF
Chain of NADPH oxidase 4 (Homo sapiens) (Q9NPH5 whole entry, looked up): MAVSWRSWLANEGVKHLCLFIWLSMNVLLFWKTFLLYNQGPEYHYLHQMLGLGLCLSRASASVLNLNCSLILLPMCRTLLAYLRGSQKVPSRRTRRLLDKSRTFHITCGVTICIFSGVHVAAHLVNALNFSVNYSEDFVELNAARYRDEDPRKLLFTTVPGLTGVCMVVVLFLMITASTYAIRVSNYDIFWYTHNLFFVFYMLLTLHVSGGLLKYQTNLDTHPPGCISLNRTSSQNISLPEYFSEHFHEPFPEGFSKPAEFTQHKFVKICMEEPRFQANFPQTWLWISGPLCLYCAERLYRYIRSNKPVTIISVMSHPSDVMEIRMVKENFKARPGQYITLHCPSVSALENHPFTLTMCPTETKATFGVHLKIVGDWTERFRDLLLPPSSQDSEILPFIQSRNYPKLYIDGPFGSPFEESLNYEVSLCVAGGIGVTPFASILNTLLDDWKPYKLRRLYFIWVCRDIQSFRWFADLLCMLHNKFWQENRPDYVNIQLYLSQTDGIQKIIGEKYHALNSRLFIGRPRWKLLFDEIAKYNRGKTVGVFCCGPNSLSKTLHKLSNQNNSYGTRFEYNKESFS

Compound: CCc1cc2c(nc1CC)CCN(CCC(C)=NO[C@@H]1O[C@H](COC(C)=O)[C@@H](OC(C)=O)[C@H](OC(C)=O)[C@H]1OC(C)=O)C2
- z-score [1]: -1.13 (inactive)
- composite z-score [2]: -0.0929
- z-score [3]: -0.451 (inactive)
- z-score [4]: -1.01 (inactive)
- z-score [5]: 1.42 (inactive)
- z-score [6]: -1.67 (inactive)
- z-score [7]: 1.83
- z-score [8]: 0.0419 (inactive)
- z-score [9]: 0.47 (inactive)
- z-score [10]: 1.03
- z-score [11]: -0.984
- z-score [12]: 0.776
- z-score [13]: -0.536
- z-score [14]: -2.58
- z-score [15]: -1.14
- z-score [16]: 1.7
- z-score [17]: -0.325 (inactive)
- z-score [18]: -0.0793
- z-score [19]: 0.0201
- z-score [20]: -0.223 (inactive)

Compound: CO[C@H]1COC(=O)[C@H](CCSC)NC(=O)CC=C[C@@H](C)[C@H](OC)COC(=O)[C@@H](OCc2ccccc2)C=C[C@@H]1C
- z-score [1]: 0.319 (inactive)
- composite z-score [2]: -0.173
- z-score [3]: 0.463 (inactive)
- z-score [4]: 0.191 (inactive)
- z-score [5]: 1.17 (inactive)
- z-score [6]: 0.367 (inactive)
- z-score [7]: -0.378
- z-score [8]: 0.167 (inactive)
- z-score [9]: 0.25 (inactive)
- z-score [10]: -0.911
- z-score [11]: -0.843
- z-score [12]: -0.161
- z-score [13]: -1.1
- z-score [14]: -0.0051
- z-score [15]: 0.241
- z-score [16]: 0.247
- z-score [17]: -1.75 (inactive)
- z-score [18]: 0.759
- z-score [19]: -0.491
- z-score [20]: 0.886 (inactive)

Compound: O=C1C[C@@H](O)[C@@H](O)[C@@H]2[C@@H]3C(=O)N(C4CCCCC4)C(=O)[C@@H]3CC[C@@H]12
- z-score [1]: -0.348 (inactive)
- composite z-score [2]: -0.395
- z-score [3]: 0.733 (inactive)
- z-score [4]: 0.14 (inactive)
- z-score [5]: 0.265 (inactive)
- z-score [6]: -0.0387 (inactive)
- z-score [7]: -0.604
- z-score [8]: -0.0439 (inactive)
- z-score [9]: 0.468 (inactive)
- z-score [10]: 0.0192
- z-score [11]: 0.112
- z-score [12]: 0.0679
- z-score [13]: 0.236
- z-score [14]: -0.0357
- z-score [15]: 0.313
- z-score [16]: 0.0325
- z-score [17]: -0.907 (inactive)
- z-score [18]: 0.0121
- z-score [19]: -0.377
- z-score [20]: -0.732 (inactive)

Compound: O=C1[C@H]2[C@H]3[C@H](O)[C@H](O)CC(=NOC[C@@H](O)COCc4ccco4)[C@@H]3CC[C@H]2C(=O)N1c1cccc(Oc2ccccc2)c1
- z-score [1]: -1.26 (inactive)
- composite z-score [2]: -0.247
- z-score [3]: 2.27 (inactive)
- z-score [4]: 0.802 (inactive)
- z-score [5]: 1.39 (inactive)
- z-score [6]: 0.157 (inactive)
- z-score [7]: -0.664
- z-score [8]: 2.2 (inactive)
- z-score [9]: 1.32 (inactive)
- z-score [10]: 0.425
- z-score [11]: -0.382
- z-score [12]: -0.454
- z-score [13]: -1.19
- z-score [14]: -0.163
- z-score [15]: 0.0958
- z-score [16]: -0.0749
- z-score [17]: -0.785 (inactive)
- z-score [18]: 0.688
- z-score [19]: -0.105
- z-score [20]: 0.0561 (inactive)

Compound: CC(C)CON=C1C[C@@H](O)[C@@H](O)[C@@H]2[C@@H]3C(=O)N(C(C)(C)C)C(=O)[C@@H]3CC[C@@H]12
- z-score [1]: -1.53 (inactive)
- composite z-score [2]: -0.268
- z-score [3]: 0.778 (inactive)
- z-score [4]: -0.692 (inactive)
- z-score [5]: 0.695 (inactive)
- z-score [6]: -2.29 (inactive)
- z-score [7]: 1.13
- z-score [8]: 0.571 (inactive)
- z-score [9]: -0.75 (inactive)
- z-score [10]: -2.22
- z-score [11]: -0.502
- z-score [12]: 1.07
- z-score [13]: -0.337
- z-score [14]: 0.086
- z-score [15]: -0.289
- z-score [16]: -0.0218
- z-score [17]: 0.174 (inactive)
- z-score [18]: -0.865
- z-score [19]: 0.342
- z-score [20]: -0.288 (inactive)

Reference: PubChem BioAssay
